The values that follow come from PubChem BioAssay AID827 (SRMLSC, 2007).

Among all 140,000 compounds or so, about 1,700 (1.2%) were called active. The full list was thinned out, with actives kept by preference. A number with no mark means an inactive call.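 Rule for the calls: active = viability at or below a set limit, 4 SD under the median of all tested compounds (cut at about 3.7% in these data); inactive = the rest.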

In general, viability refers to a read-out of living cells in per cent, often relative to untreated cells.

This experiment can be described thus: growth suppression of PTEN-null HCT116, primary screen, cell-based, CellTiter-Glo (AID 827).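 Note: PTEN knockout HCT116 line with beta catenin targeted HCT116 as companion control.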 As to conditions: 60 h, at 10 µM, active compounds read low.
For the molecule `COC(=O)C(NC(=O)c1ccc(OC)cc1)(Nc1ncc(S(=O)(=O)c2ccc([N+](=O)[O-])cc2)s1)C(F)(F)F` (centres undefined), the viability was 72.2%.

As for `Cc1cc(OCCCC(=O)NCCN2C(=O)S/C(=C\c3cccnc3)C2=O)ccc1Cl`, the viability was 78.4%. Regarding `Cc1nc(CC(=O)NNS(=O)(=O)c2ccc(F)c(Cl)c2)cs1`, the viability is 95.8%. As for `COc1cccc(/C=N\NC(=O)C2=NNC(=O)C2C)c1O` (centres undefined), the viability is 48.4%. Then `COC(=O)CN1C(=O)C(O)=C(C(C)=O)C1c1ccc([N+](=O)[O-])cc1` (centres undefined), with 96.7%; and `COc1ccc(C2CC(c3ccccc3)=NN2C(=O)c2ccc(Cl)c([N+](=O)[O-])c2)cc1` (centres undefined), with 10.4%; and `Clc1cccc(CN2COc3c(cc(Cl)c4cccnc34)C2)c1`, with 3.76% (active). Take `COc1cccc(/C=N/Nc2ncc(C(F)(F)F)cc2Cl)c1O`: the viability is 2.37% (active). For the molecule `CCCCCC(=O)Nc1ccc(C(=O)N/N=C/c2ccc([N+](=O)[O-])cc2)cc1`, the viability is 1.62% (active).

As for `CSc1nc(N)c(C#N)c(-c2ccccc2Cl)c1C#N`, the viability was 86.3%.

Turning to `CCCCN(C)CCC(=O)Nc1ccc(Cl)cc1`, the viability is 91.2%. Turning to `CC(C)(C)CC(C)(C)NCC(O)COCCOc1ccc(Br)cc1` (centres undefined), the viability was 1.74% (active). Consider `O=C(Nc1ccc2ccccc2c1)/C(=C\c1ccc2c(c1)OCO2)NC(=O)c1ccco1`, for which the viability is 95.8%. Then `CC(NC(=O)c1cccc2ccccc12)c1ccc2c(c1)CCCC2` (centres undefined), with 25.1%. Then `O=C1OC(c2ccc(Cl)cc2)=N/C1=C\c1cccnc1`, with 90.6%; and `CN(C)CCNC(=O)Cc1ccc([N+](=O)[O-])cc1`, with 98.8%. Regarding `COc1cc(/C=C2\SC(=S)N(Nc3ncc(C(F)(F)F)cc3Cl)C2=O)cc(OC)c1OC`, the viability was 88.8%.

As to `Cc1ccc(-n2[nH]c(C)c(/C=N/NC(=O)c3cccc([N+](=O)[O-])c3)c2=O)cc1C`, the viability is 2.5% (active). To `CCOC(=O)/C(N=Nc1cc(C(=O)O)cc(C(=O)O)c1)=C(\O)CCl` belongs 101%; to `CC1=CC(C)(C)Nc2ccc(OC(=O)C(Cc3ccccc3)N3C(=O)C4CCCCC4C3=O)cc21` (centres undefined), 45.7%. On to `CC(=O)NC1=NN(C(C)=O)C(C)(CCS(=O)(=O)c2ccc(Cl)c(Cl)c2)S1` (centres undefined), for which the viability was 94.7%.

Regarding `CCOCCCNC(=O)C(=O)NCCCOCC`, the viability is 102%. As for `N=c1n(CCc2ccccc2)c2ccccc2n1Cc1ccccc1F`, the viability was 1.8% (active). `COc1ccccc1NC(=O)CCCc1c[nH]c2ccccc12`: the viability is 92.8%. For the molecule `CC(C)n1c(C(O)c2ccccc2)nc2ccccc21` (centres undefined), the viability was 101%. To `CNC(=S)N/N=C/c1cn(Cc2ccc(C)cc2)c2ccccc12` belongs 49.9%. As to `COC(=O)Cc1ccc(NC(=S)NCc2ccc(Cl)cc2)cc1`, the viability is 83.4%. Then `Cc1ccc(C)c2[nH]c(=O)c(CCNC(=O)c3cccs3)cc12`, with 85.5%. Take `CN1CCN(CC(=O)Nc2sc3c(c2C#N)CCC(C(C)(C)C)C3)CC1` (centres undefined): the viability was 3.39% (active). Take `Cc1ccc(OCc2nnc(SC3CCc4ccccc4C3=O)n2C)cc1` (centres undefined): the viability was 85.3%. For `CCOC(=O)C1=C(C)Nc2nc3ccccc3n2C1c1cccs1` (centres undefined), the viability is 90.1%. Then `CCN1/C(=C/c2ccc3ccc(C)cc3[n+]2CC)Sc2ccccc21`, with 2.61% (active); and `O=C(Nc1ccccc1)/C(=C/c1ccc([N+](=O)[O-])cc1)NC(=O)c1ccccc1`, with 95.2%; and `CC(C)(C)NCCCOc1ccc(Cl)cc1C(C)(C)C`, with 40.9%. With `COc1cccc(CNCCc2c[nH]c3ccccc23)c1OCc1ccccc1F`, the viability was 1.43% (active).

For `c1ccc2c(c1)C(=NC1CCCCC1)NC2=NC1CCCCC1`, the viability is 1.88% (active). Turning to `Cc1cccc(C)c1Nc1nnc(SCC(=O)Nc2sccc2C#N)s1`, the viability is 92.1%. In the case of `O=C(NCc1ccc(Cl)c(Cl)c1)c1cccnc1`, the viability is 100%.

On to `COc1ccc(C(=O)CSc2nnc(NC(=O)C3CC(=O)N(c4cccc(OC)c4)C3)s2)cc1` (centres undefined), for which the viability is 94.8%. To `O=C(NC(Nc1nc2ccc([N+](=O)[O-])cc2s1)(C(F)(F)F)C(F)(F)F)c1ccccc1` belongs 1.46% (active); to `CCCN=C1NC(=O)C(CC(=O)NCCc2ccc(OC)c(OC)c2)S1` (centres undefined), 96.5%; to `O=C(c1c(Cl)nc2sccn12)N1CCCc2ccccc21`, 81.7%. Turning to `Oc1c(CN2CCN(c3ccc(F)cc3)CC2)cc(Cl)c2cccnc12`, the viability was 4.32%. On to `COc1ccc(CCN(C(=O)COc2ccccc2)c2nc(-c3ccccc3)cs2)cc1OC`, for which the viability was 74.5%. Turning to `CC1CCN(C(=S)NC2CC3CCC2C3)CC1` (centres undefined), the viability is 95.9%. Take `CC1CCCCN1C(=S)NCc1ccccc1` (centres undefined): the viability is 94.7%. Then `COC(=O)N/N=C/c1ccc(-c2ccc(Cl)c(Cl)c2)o1`, with 68.4%; and `Cc1cc2oc(C(=O)Nc3c(C)n(C)n(-c4ccccc4)c3=O)c(C)c2cc1Cl`, with 85%; and `Cc1cc(Cl)ccc1NC(=S)N1CCC(C(N)=O)(N2CCCCC2)CC1`, with 88.6%. As to `O=C(Cc1ccccc1)Nc1cccc(C(=O)N/N=C/c2ccco2)c1`, the viability was 92.6%.

As for `O=C(/C(=C/c1cccc(Cl)c1)c1nc2ccccc2[nH]1)c1ccccc1`, the viability is 1.59% (active). For `Nc1nc(NCCCN2CCOCC2)nc(Nc2ccccc2)c1[N+](=O)[O-]`, the viability was 63.9%.

Take `Cc1noc(C)c1COC(=O)c1cc2ccccc2cc1O`: the viability was 86.5%. Take `Cc1ccc(/C=C/C(=O)Nc2cc(S(=O)(=O)N3CCCCCC3)ccc2OCC(F)(F)F)o1`: the viability was 75.3%. Then `O=C(COC(=O)[C@H](Cc1ccccc1)NC(=O)c1cccs1)Nc1cc(F)ccc1F`, with 91.4%; and `O=c1[nH]n(-c2cccc(Cl)c2)c2ncccc12`, with 95.2%; and `COc1ccccc1OCC(=O)OCn1c(SC)nnc(C)c1=O`, with 98.3%.

With `COC(=O)c1ccc(C(=O)OC)c(NC(=S)N2CCN(c3cc(Cl)ccc3C)CC2)c1`, the viability is 90.3%. On to `O=C(CC(=O)Nc1ccc(Cl)c(Cl)c1)N/N=C/c1ccc(O)cc1`, for which the viability was 86.7%. To `COc1cc(NC(=O)Nc2ccc(C)cc2)cc([N+](=O)[O-])c1` belongs 79.8%; to `COc1ccccc1CNC(=O)CN1CCC(n2cnc3cc(F)ccc32)CC1`, 101%. As to `COCCNc1nc(N)c([N+](=O)[O-])c(NCCO)n1`, the viability was 100%. Take `CC(CC(=O)Nc1cc(C(F)(F)F)ccc1Cl)c1ccccc1` (centres undefined): the viability was 51.3%.

In the case of `O=C(c1cccc2ccccc12)N1CCN(c2ccccc2F)CC1`, the viability is 90.8%. Then `Cc1cccc(N2CCN(C(=O)c3cnn4c(C(F)F)cc(-c5ccccc5)nc34)CC2)c1C`, with 3.53% (active).

Turning to `C=CCNC(=O)c1ccccc1NC(=O)c1ccc(Cl)c(S(=O)(=O)Nc2cccc(C)c2C)c1`, the viability is 55.4%.

Turning to `C/C(=N/NS(=O)(=O)c1ccccc1)c1ccc(NC(=O)C(F)(F)F)cc1`, the viability is 96.4%. As for `Cc1cc(-c2n[nH]c(=S)n2/N=C/C(Br)=C/c2ccccc2)n[nH]1`, the viability was 1.39% (active). For the molecule `CCOc1ccc(NC(=O)CCC(=O)N/N=C/c2ccc([N+](=O)[O-])s2)cc1`, the viability was 6.05%.

As for `Cc1ccc(-c2nn(-c3ccccc3)cc2C(=O)Nc2cccc(S(=O)(=O)N3CCOCC3)c2)cc1`, the viability is 89.5%. `O=C(CCCN1C(=O)/C(=C/c2ccco2)SC1=S)Nc1ccccc1`: the viability was 24%.

With `CC(C)=C(NC(=O)c1ccccc1)C(=O)N/N=C(\C)c1ccccc1O`, the viability is 88.4%. Turning to `CCOC(=O)c1c(/N=C/c2cc(C)ccc2O)sc2c1CCC2`, the viability was 91.9%. As to `Cc1ccc(CN2C(=O)N/C(=C/c3cc(C)n(-c4ccccn4)c3C)C2=O)cc1`, the viability is 84.5%. In the case of `O=C1C2C3C=CC(C4CC34)C2C(=O)N1c1nccs1` (centres undefined), the viability is 101%. In the case of `CCOc1ccc(C(=O)NC(=S)Nc2ccc(NC(=O)C(C)C)cc2)cc1[N+](=O)[O-]`, the viability was 87.9%. Turning to `Cc1[nH]c2ccccc2c1C(=O)COC(=O)C(C)C`, the viability is 112%. Turning to `COc1ccc(NC(=O)/C(Cl)=C(/Cl)S(=O)Cc2ccc(C)cc2)cn1` (centres undefined), the viability was 0.92% (active).

On to `CCO/N=C(/C)c1c(O)cc(-c2ccccc2)n(-c2ccccc2)c1=O`, for which the viability is 103%. Turning to `CC(=O)N1CCN(c2cccc(C)c2C)CC1`, the viability was 98%.

As to `Cc1cccc2cc(CN(Cc3cccs3)C(=S)NCc3ccco3)c(=O)[nH]c12`, the viability is 72.6%.

For the molecule `CC(Sc1nnc2c(n1)C1CCC2(C)C1(C)C)C(=O)Nc1ccccc1` (centres undefined), the viability was 87.5%. On to `CC(C)Nc1nnc(SCC(=O)c2c[nH]c3ccccc23)s1`, for which the viability was 87.3%. As to `COC(=O)NNC(=O)C1CCC(C)CC1` (centres undefined), the viability was 97%. In the case of `O=C(O)c1ccccc1-c1ccccc1C(=O)Nc1cccc2ccccc12`, the viability is 96%. As for `Cc1c(C2=CCN(S(=O)(=O)c3ccc(Cl)cc3)CC2)c2ccccc2n1C`, the viability was 74%. Turning to `O=C(CN1C(=O)C2C3CCC(C3)C2C1=O)Oc1ccc2ccccc2c1` (centres undefined), the viability is 86%. As to `Cc1ccc(NC(=O)CC2S/C(=N/N=C3\CCCc4ccccc43)NC2=O)cc1` (centres undefined), the viability was 65.5%. Consider `CCOc1ccccc1C1CC(c2cccc(NS(C)(=O)=O)c2)=NN1C(=O)c1ccccc1` (centres undefined), for which the viability was 84.5%. Turning to `CCN(CC)S(=O)(=O)c1ccc(C)c(NC(=O)COc2ccc(Br)cc2Cl)c1`, the viability is 84.6%. Turning to `COc1cccc(N(C(=O)C2COc3ccccc3O2)C(C(=O)NC2CCCCC2)c2ccc(O)cc2)c1` (centres undefined), the viability is 56.8%. To `N=c1c2c(-c3ccccc3)c(-c3ccccc3)n(Cc3ccccc3)c2ncn1CCCO` belongs 1.76% (active); to `O=C1CCCC2=C1C(c1ccccc1)n1c(s/c(=C/c3cccc(F)c3)c1=O)=N2` (centres undefined), 80.9%. Take `Cc1ccc(Cl)cc1N1CCN(C(=O)c2cccc3c(=O)c(C)c(-c4ccccc4)oc23)CC1`: the viability was 1.24% (active). As to `O=C(NNc1c2ccccc2nc2ccccc12)c1cc2ccccc2cc1O`, the viability was 2.39% (active).

With `O=C(/C=C/c1ccc(Cl)cc1Cl)NCc1ccco1`, the viability is 96.5%. Consider `NC(N)=N/N=C/c1ccc(OCc2ccc(Cl)cc2Cl)cc1`, for which the viability is 1.56% (active).

Turning to `O=C(Cc1ccc(Cl)c(Cl)c1)Nc1ccc(SC(F)F)cc1`, the viability was 26.6%. As to `O=C(c1cncc(Br)c1)N1CCN(c2ccc([N+](=O)[O-])cc2)CC1`, the viability was 83.7%. With `O=C(Nc1c2c(nc3ccccc13)CCCC2)c1ccccc1Br`, the viability was 86.9%. For the molecule `O=C1CCCCC(=O)c2ccccc2N1`, the viability is 97.7%. For `COc1ccccc1C(=O)Nn1c(-c2cccs2)nc2ccccc2c1=O`, the viability was 95%. On to `Cn1cc(C(=O)NCc2ccccc2F)cn1`, for which the viability was 102%.

As to `COc1cccc2cc(C(=O)N(C)C)c(=O)oc12`, the viability was 1.64% (active). In the case of `COc1ccc(C(CCNCc2ccccc2F)c2ccc(F)cc2)cc1` (centres undefined), the viability was 10.1%. On to `O=C(COC(=O)/C(=C/c1cccs1)c1cccs1)NCc1ccccc1Cl`, for which the viability is 91.8%. To `Cc1ccc(C(=O)/C=C/Nc2ccc(S(=O)(=O)Nc3onc(C)c3C)cc2)cc1` belongs 92.7%; to `Cc1nc(C)c(C(=O)Nc2cccc(C)c2C)o1`, 109%; to `O=C(/C=C\c1cn(-c2ccccc2)nc1-c1cccs1)N1CCOCC1`, 67.3%.
